From the supplement of paper PMC12632987
Whole data set: some 2,300 sequences, median “median log2 fold change of GCK-ALFA target abundance (FLAG IP / Myc IP barcode read proportion)” near 0.095, cut for the lowest 2% near -0.47. The list comes from a sample in which the lowest values are over-represented; it also holds similar and randomly drawn sequences.

B1: LC3A_6_2066 (protein)
chain: KLYKITIDILLKSEKPEEALKVAKEIAEEIRKFAEEINKEYNGAVKKLEIKIEEIDGEVFLTIEIVAEEKAVNEIIDKVDEIVEENKEYVAASMISVEEL
B2: LC3A_28_724 (protein)
chain: NRLEASIAAALARARALAAAGESDVIEITIPGDATEEDIERVIEALEEIAAITADLPRTDIVINVEGGVKQEHIDRLADAAEAIEARYPNVTVIIALDEE
B3: LC3A_55_2007 (protein)
chain: MEVFIFITENAETGEILALEVEVDSDPERLLEALRAAGEELAAELFRLANGRRLDEEEMAEIKARYSPEEVRAAVEALIAVLESLPDVKVSVLIELEEEE
B4: LC3A_13_341 (protein)
chain: TVTLEVETAEELRERGFAALAAHPGETIRITVTVRDEEEAEAIAEVLAELVRAAAEAGSDLEITIRGPRDLVLYVALEVGSEAYEHIDKVTVTITEEVVE
B5: LC3A_147_449 (protein)
chain: MLYEITVDALFKNDPALAEEVAEQLKAIAEKHGGEVEVEFEEEQVSPTTTEYFLNVTITFEDKAKAQAAETEIAALLDETAAKHPDKFLGAILSFEEVEP
B6: LC3A_3_1611 (protein)
chain: MEELIERELERLREAGFSPEVLEEARKVLEALAEKGYRRAIEKLTEELLKLKDVDPELVIEALREILRIVTEEDLSEEEVIEEIEREFRVVRLESEIIEL
B7: LC3A_free_8_2519 (protein)
chain: KSKAFAQRVVAILEELEKEIVKLLKEKGASRLDILEAELLIGSIIAEVISLQDKSPEEIIKAVKEGLKELVEELEKYKEEVKKLAEEALKKIEAAKKELE
B8: LC3A_3_1395 (protein)
chain: FEEIRKETIEYLKKAGKSEEVIKAAEEALELLEKRGYLEAAKTFLEELKKMKDVSDELLLWFLNEVINYLKTNDDDEETVIKKIKEFATIVKNESEIEEL

Molecular target: MAP1LC3A, Q9H492
Assay: median log2 fold change of GCK-ALFA target abundance (FLAG IP / Myc IP barcode read proportion) (log2 ratio); each designed protein is fused to an ALFA-tag nanobody in HEK293 cells to bring the named protein to FLAG-tagged glucokinase (GCK); Myc marks an untargeted standard; higher = target protein stabilised (more abundant)
Details: target protein: 3xFLAG-MCP-GCK-ALFA reporter; HEK293 landing pad (RPLP)
Procedure, shortened: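 An ALFA-nanobody-fused binder library was recombined into HEK293 landing-pad cells and induced with 2 μg mL^−1 doxycycline. Cells were transfected with a plasmid expressing a FLAG-tagged target and a Myc-tagged standard. After 48 h, lysates underwent anti-FLAG and anti-Myc immunoprecipitation, and circular RNA barcodes were reverse transcribed, amplified and sequenced. Target abundance is the per-binder median log2 ratio of FLAG to Myc barcode read proportions. Barcodes needed ≥10^−7 proportion in both replicates, binders ≥3 barcodes per replicate, and a 10^−6 pseudocount was added; the two replicates were pooled.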

Binder	median log2 fold change
B1	-0.173
B2	0.154
B3	0.119
B4	0.0625
B5	-0.603
B6	0.132
B7	-0.243
B8	0.436
